The text below walks through data of PubChem BioAssay (NCATS).

“And” between values parts separate entries of the source, which are not always exact repeats. Identical values can stand only once. Results filed as inconclusive are left out. The source made the active and inactive calls. Unless noted, calls come from the whole dose curve; as a rule, active = well fitted curve in the direction sought with a large enough effect; inconclusive = small, poorly fitted or top-dose-only effect, or another doubt; inactive = no such curve, though single readings can be large; an effect the other way counts as inactive or inconclusive.

Assay [1] can be described thus: Cell Viability - N2a (AID 540).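 Note: plate controls were DMSO alone for no effect and tamoxifen control for full effect; nearly all actives have a fitted effect of over 45% in size.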 The settings on record: N2a mouse neuroblastoma cell viability; activity change, negative = cytotoxicity: at 92.2 µM (top of the series). The gist of the method:
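CellTiter-Glo ATP luminescence, read 20 min after reagent at room temperature, reported viability following 40 h compound treatment at 37 °C. N2a mouse neuroblastoma cells seeded 1500/well; Hill equation gave AC50.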

A short description of assay [2]: Cell Viability - SH-SY5Y (AID 544).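 Note: cells exposed to compound for 40 hours; 0% = DMSO alone and -100% = 100 µM tamoxifen; nearly all actives have a fitted effect of over 55% in size.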 The settings on record: SH-SY5Y neuroblastoma cell viability; viability change, negative = cytotoxic: at 92.2 µM (top of the series). The gist of the method: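 Cytotoxicity measured via ATP-dependent luciferase luminescence (CellTiter-Glo) following 40 h, 37 °C exposure of 1500 SH-SY5Y cells per well. Concentration-response data were fitted with the standard Hill equation to give AC50.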

The nature of assay [3]: Cell Viability - Renal Proximal Tubule (AID 545).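 Note: cells exposed to compound for 40 hours; 0% = DMSO only and -100% = 100 µM tamoxifen; nearly all actives have a fitted effect of over 40% in size.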 An outline of the steps: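 Viability taken as intracellular ATP (CellTiter-Glo luminescence) after 40 hr, 37 °C compound treatment of primary proximal tubule cells from rat kidney, 1000 cells/well; Hill-equation fits of qHTS concentration-response data gave AC50.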
The target of assay [4] is Cytochrome P450 3A4 (Homo sapiens) (UniProt P08684). Nature of the assay: qHTS Assay for Inhibitors and Substrates of Cytochrome P450 3A4 (AID 884). Note: % is set by controls: 0 for no effect and ±100 for the full control effect; nearly all actives have a fitted effect of over 50% in size. The gist of the method:
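Luminescent readout of luciferin produced by CYP3A4 (20 nM) dealkylation of Luciferin-PPXE, 25 uM (its KM). NADPH-driven reaction ran 60 min at RT after 10 min compound preincubation; data scaled to 57 uM ketoconazole as 100% inhibition.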
On the technique in general: Quantitative high-throughput screening tests each substance at several concentrations.

Assay [5] in a line: Cell Viability - LYMP2-001 (AID 921).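 Note: 0% = DMSO only and full inhibition = tetraoctylammonium bromide control wells; nearly all actives have a fitted effect of over 70% in size.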 An outline of the steps: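 Cellular ATP loss read by luciferase luminescence after 24 h compound exposure at 37 C in complete medium. LYMP2-001 lymphoblastoid cells, 2500/well; qHTS concentration-response data fitted with Hill equation for AC50.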
A short description of assay [6]: Cell Viability - LYMP2-003 (AID 965).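 Note: cells exposed to compounds for 24 h before reading; 0% = DMSO only and full effect = 92 µM tetraoctylammonium bromide; nearly all actives have a fitted effect of over 50% in size.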 The gist of the method:
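CellTiter-Glo luminescence quantified ATP loss after 24 h compound treatment of LYMP2-003 lymphoblastoid cells at 37 C. Titration series were fitted with the standard Hill equation to give AC50.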

Assay [7] in a line: Cell Viability - LYMP2-015 (AID 971).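 Note: 0% = DMSO only and full effect = 92 µM tetraoctylammonium bromide; nearly all actives have a fitted effect of over 55% in size.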 The gist of the method:
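Cytotoxicity readout: decrease in intracellular ATP (CellTiter-Glo luminescence) in 2500 LYMP2-015 lymphoblastoid cells/well after 24 h compound exposure at 37 C. Concentration-response data fitted with the standard Hill equation to give AC50.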

Assay [8] can be described thus: Cell Viability - LYMP2-019 (AID 973).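 Note: 0% = DMSO alone and full effect = 92 µM tetraoctylammonium bromide; nearly all actives have a fitted effect of over 55% in size.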 An outline of the steps: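 AC50 values come from Hill-equation fits of luminescent intracellular ATP (CellTiter-Glo, 30 min, room temperature) following 24 h compound exposure at 37 C. Cells: LYMP2-019 lymphoblastoid line, 2500 per well, in complete culture medium.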
Assay [9] is described as follows: Cell Viability - LYMP2-002 (AID 977).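 Note: plate controls were DMSO only for no effect and 92 µM tetraoctylammonium bromide for full effect.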 The gist of the method:
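Human lymphoblastoid cells (2500/well) in complete medium were preincubated 5 hr at 37 C, then exposed to compounds for 24 hr at 37 C. Intracellular ATP was read by CellTiter-Glo luminescence; AC50 came from Hill-equation concentration-response fits.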

Assay [10] can be described thus: Cell Viability - LYMP2-008 (AID 980). Note: % is set by controls: 0 for no effect and ±100 for the full control effect; nearly all actives have a fitted effect of over 60% in size. An outline of the steps:
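Cytotoxicity determined from ATP-dependent luciferase luminescence (CellTiter-Glo) following 24 h compound exposure of human lymphoblastoid LYMP2-008 cells at 37 C. Concentration-response data fitted to the Hill equation to give AC50.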

Assay [11] is described as follows: Cell Viability - LYMP2-010 (AID 981). Note: % is set by controls: 0 for no effect and ±100 for the full control effect; nearly all actives have a fitted effect of over 55% in size. The gist of the method: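 CellTiter-Glo ATP luminescence measured cytotoxicity after 24 h compound exposure at 37 C. LYMP2-010 cells were seeded at 2500/well, with tetraoctylammonium bromide as control; concentration-response curves gave AC50 values by the Hill equation.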
The nature of assay [12]: Cell Viability - LYMP2-012 (AID 982).
Assay [13] can be described thus: Cell Viability - LYMP2-020 (AID 986). The gist of the method:
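Cytotoxicity in qHTS format: luminescent ATP readout from CellTiter-Glo after 24 h compound exposure at 37 C in complete medium. LYMP2-020 lymphoblastoid cells were seeded at 2500/well; concentration-response data fitted to the Hill equation for AC50.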

Assay [14] is described as follows: Cell Viability - LYMP2-022 (AID 987). The gist of the method:
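Cytotoxicity read as decreased cellular ATP (CellTiter-Glo luminescence, 30 min room temperature) after 24 hours compound exposure of 2500 lymphoblastoid LYMP2-022 cells/well at 37 C. Concentration-response data fitted with standard Hill equation for AC50.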

Assay [15] is described as follows: Cell Viability - LYMP1-002 - Assay at 40 hr (AID 994).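 Note: 0% = DMSO only and full inhibition = 92 µM tetraoctylammonium bromide; nearly all actives have a fitted effect of over 60% in size.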 The gist of the method:
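Cytotoxicity was read as loss of cellular ATP (CellTiter-Glo luminescence) after 40 hr compound exposure at 37 C of 2500 LYMP1-002 lymphoblastoid cells per well. Concentration-response data were fitted with the standard Hill equation to give AC50.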

A short description of assay [16]: qHTS assay for small molecule agonists of retinoid X receptor alpha signaling (AID 588544). The settings on record: HEK293T RXRa-UAS-bla, beta-lactamase reporter, 18 h; 530 nm emission.
Assay [17] is described as follows: qHTS assay for small molecule antagonists of retinoid X receptor alpha signaling (AID 588546; active = well fitted inhibition curve with a large enough effect in the signal ratio, with a control signal flat, not every such curve was filed as active; the % refers to the signal ratio;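 note: cells stimulated with 9-cis-retinoic acid as agonist; % is set by controls: 0 for no effect and ±100 for the full control effect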). The settings on record: HEK293T RXRa-UAS-bla, beta-lactamase ratio, antagonist mode; measured here: W530 green channel, cytotoxicity proxy. The gist of the method:
(§1)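 Beta-lactamase reporter inhibition, read as CCF4 fluorescence ratio (ex 405, em 460/530 nm) after 2 h at RT. HEK293T UAS-bla cells, 2500/well, were stimulated with 9-cis-RA at 500 or 100 nM final alongside test compound for 18 h at 37 C.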

The target of assay [18] is Retinoic acid receptor RXR-alpha (Homo sapiens) (UniProt P19793). The assay is described as above. The settings on record: HEK293T RXRa-UAS-bla, beta-lactamase ratio, antagonist mode. An outline of the steps: as §1
Assay [19] has as its target Tumor necrosis factor (Homo sapiens) (UniProt P01375). The assay is described as follows: qHTS assay to identify small molecules that stimulate Tumor Necrosis Factor-alpha (TNF-alpha) secretion (AID 651757; active = well fitted curve in the direction sought with a large enough effect in the signal ratio; the % refers to the signal ratio; note: 0% is about no effect). The gist of the method: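 Secreted TNF-alpha quantified by TR-FRET sandwich of two labeled anti-TNF-alpha antibodies, incubated 3 hr at room temperature. Preceded by 17 hr, 37 C compound treatment of THP-1 cells at 3000 cells/well.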

The nature of assay [20]: qHTS assay for small molecule antagonists of the retinoid-related orphan receptor gamma (ROR-gamma) signaling pathway - cell viability counter screen (AID 720652; active = well fitted curve in the direction sought with a large enough effect in the repeat runs; an effect the other way counts as inactive or inconclusive;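 note: CHO reporter cells with doxycycline-induced ROR-gamma expression; compound exposure lasted 16 hr before ATP read; % is set by controls: 0 for no effect and ±100 for the full control effect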). An outline of the steps:
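Cytotoxicity counter screen: intracellular ATP (CellTiter-Glo luminescence) measured in the doxycycline-induced CHO RORE-luciferase reporter line after 16 hr compound exposure at 37 C, 5% CO2.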

Sequence of Retinoic acid receptor RXR-alpha (Homo sapiens) (P19793 whole entry, looked up): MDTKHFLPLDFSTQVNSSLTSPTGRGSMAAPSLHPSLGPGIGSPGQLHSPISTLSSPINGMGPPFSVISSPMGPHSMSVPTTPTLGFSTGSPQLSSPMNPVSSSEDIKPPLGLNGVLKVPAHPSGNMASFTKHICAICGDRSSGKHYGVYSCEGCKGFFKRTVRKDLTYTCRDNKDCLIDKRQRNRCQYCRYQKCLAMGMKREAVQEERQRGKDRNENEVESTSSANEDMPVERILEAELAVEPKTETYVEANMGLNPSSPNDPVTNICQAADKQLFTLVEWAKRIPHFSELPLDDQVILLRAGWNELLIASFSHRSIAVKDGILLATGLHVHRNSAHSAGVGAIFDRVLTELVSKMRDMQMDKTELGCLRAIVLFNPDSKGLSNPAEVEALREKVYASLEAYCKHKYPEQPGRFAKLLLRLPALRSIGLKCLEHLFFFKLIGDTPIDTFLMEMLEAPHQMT
Sequence of Cytochrome P450 3A4 (Homo sapiens) (P08684 whole entry, looked up): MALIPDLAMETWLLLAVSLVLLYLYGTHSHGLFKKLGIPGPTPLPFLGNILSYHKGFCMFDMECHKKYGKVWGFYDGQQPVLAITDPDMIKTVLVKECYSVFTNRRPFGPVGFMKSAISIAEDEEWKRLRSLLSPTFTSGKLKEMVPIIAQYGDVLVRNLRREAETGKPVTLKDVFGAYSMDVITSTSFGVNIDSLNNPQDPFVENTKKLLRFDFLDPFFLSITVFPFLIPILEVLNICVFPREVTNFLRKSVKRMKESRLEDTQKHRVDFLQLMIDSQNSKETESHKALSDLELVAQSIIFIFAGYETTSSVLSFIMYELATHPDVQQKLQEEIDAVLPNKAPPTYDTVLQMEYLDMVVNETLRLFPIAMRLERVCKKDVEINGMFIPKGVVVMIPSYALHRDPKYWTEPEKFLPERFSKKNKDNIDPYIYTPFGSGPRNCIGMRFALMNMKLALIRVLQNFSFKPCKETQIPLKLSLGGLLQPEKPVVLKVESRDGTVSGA
Sequence of Tumor necrosis factor (Homo sapiens) (P01375 whole entry, looked up): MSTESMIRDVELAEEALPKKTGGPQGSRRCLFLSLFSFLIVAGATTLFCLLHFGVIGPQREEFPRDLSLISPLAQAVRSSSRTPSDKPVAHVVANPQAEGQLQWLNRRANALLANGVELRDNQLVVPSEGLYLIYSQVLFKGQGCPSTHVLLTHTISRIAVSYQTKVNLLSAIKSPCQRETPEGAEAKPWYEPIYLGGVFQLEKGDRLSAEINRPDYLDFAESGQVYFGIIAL

Take `Nc1cccc(Cl)c1`: the Potency result in assay [1], in assay [2], in assay [4], in assay [5], in assay [6] and in [7] was “inactive” in each case. Further, the Potency result in assay [8], in assay [9], in assay [10], in assay [11], in assay [12] and in [13] was “inactive” each time. Also, the Potency result in [14], in assay [15] and in assay [20] was “inactive” in each case. For the same compound, the compound was classed as inactive in [3] and in assay [19]. Besides, the max response in assay [16] is 4.67%; in assay [17] it was 0.683%; in assay [18], -7.21% (inactive).
Regarding `CN=C=O`, the Potency result in assay [1], in assay [2], in assay [4], in assay [5], in assay [6] and in assay [7] was “inactive” in each case. For the same compound, the Potency result in assay [8], in assay [9], in assay [10], in assay [11], in [12] and in [13] was “inactive” throughout. Moreover, the Potency entry in assay [14], in assay [15] and in [20] was “inactive” throughout. Further, the result in assay [3] and in assay [19] was inactive. Moreover, the max response in assay [16] is -13%; in assay [17] it was -1.71%; in [18] it was 0.777% (inactive).
In the case of `CC(=O)CCC(C)=O`, the Potency result in assay [1], in [2], in assay [4], in [5], in assay [6] and in assay [7] was “inactive” each time. Moreover, the Potency result in [8], in [9], in [10], in assay [11], in assay [12] and in [13] was “inactive” throughout. Moreover, the Potency entry in assay [14], in [15] and in assay [20] was “inactive” each time. The outcome in assay [3] and in assay [19] was inactive. Further, the figures for the max response in [16], in assay [17] and in assay [18] were 0.0938%, -1.17% and 0.643% (inactive), respectively.
For the compound `ClCC(Br)CBr` (stereo unspecified), the Potency entry in assay [1], in [2], in assay [4], in [5], in assay [6] and in [7] was “inactive” in each case. Further, the Potency result in [8], in [9], in assay [10], in [11], in [12] and in assay [13] was “inactive” in each case. Moreover, the Potency entry in assay [14], in assay [15] and in [20] was “inactive” in each case. Besides, the compound was called inactive in [3] and in [19]. Besides, the max response in [16] is -9.36%; in assay [17], -1.84%; in assay [18], 13.4% (inactive).
Turning to `CCN(CC)N=O`, the Potency entry in [1], in [2], in assay [4], in [5], in assay [6] and in assay [7] was “inactive” each time. The Potency entry in assay [8], in assay [9], in assay [10], in assay [11], in [12] and in assay [13] was “inactive” in each case. Further, the Potency entry in assay [14], in [15] and in assay [20] was “inactive” throughout. Besides, the result in assay [3] and in assay [19] was inactive. Besides, the values for the max response in assay [16], in assay [17] and in assay [18] were -8.19%, -3.04% and 1.08% (inactive), respectively.
Regarding `Cc1ccc(N)cc1N`, the Potency entry in [1], in assay [4], in [5], in assay [6], in assay [7] and in [8] was “inactive” each time. In addition, the Potency result in [9], in assay [10], in [11], in assay [12], in assay [13] and in assay [14] was “inactive” throughout. Also, the Potency result in assay [15] and in assay [20] was “inactive” each time. Also, in assay [3], the compound was classed as inactive. For the same compound, the max response is -4.9% and 16.6% in assay [16]; -0.584% and 0.527% in assay [17]; 9.25% (inactive) and -0.891% (inactive) in assay [18].
`Clc1cccc(Cl)c1`: the Potency entry in assay [1], in [2], in assay [4], in assay [5], in [6] and in assay [7] was “inactive” each time. Besides, the Potency entry in assay [8], in assay [9], in [10], in assay [11], in assay [12] and in [13] was “inactive” throughout. The Potency result in [14] and in assay [15] was “inactive” in each case. The call in assay [3] and in assay [19] was inactive. The values for the max response in assay [16], in [17] and in assay [18] were 5.35%, -14.2% and 24.2% (inactive), respectively.
For `Cc1ccc(N)cc1Cl`, the Potency result in assay [1], in assay [2], in [5], in assay [6], in assay [7] and in assay [8] was “inactive” in each case. In addition, the Potency entry in assay [9], in assay [10], in [11], in assay [12], in assay [13] and in [14] was “inactive” each time. The Potency entry in assay [15] and in assay [20] was “inactive” throughout. For the same compound, the compound was classed as inactive in assay [3] and in assay [19]. The max response was -18.1% in assay [16], -6.83% in assay [17] and -11.5% (inactive) in [18].
